# Source: PubChem BioAssay (Tox21)
# Values joined by “and” are separate entries in the source; they are usually repeats but may differ in a detail not shown here. Equal entries are not always repeated. Results filed as inconclusive are left out. Entries that show only a call come without a potency. Where a structure was tested more than once in an assay, its records may differ in their call. Active and inactive are the calls of the source. Unless noted, calls come from the whole dose curve; as a rule, active = well fitted curve in the direction sought with a large enough effect in the repeat runs; inconclusive = weak or mixed curves; inactive = no such curve, though single readings can be large; an effect the other way counts as inactive or inconclusive.
# Experiments:
# [1] = qHTS assay to identify small molecule agonists of the vitamin D receptor (VDR) signaling pathway - cell viability counter screen (AID 743224); note: nearly all actives have a fitted effect of over 50% in size; note: potency is the fitted concentration of half-maximal effect
# Summary of the method: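 Plated VDR-bla cells (4 h, 37C) received compound, incubated 16 h, then LiveBLAzer substrate 2 h RT; CellTiter-Glo added afterwards, luminescence read at 30 min.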
# [2] = qHTS assay to identify small molecule antagonists of the vitamin D receptor (VDR) signaling pathway - cell viability counter screen (AID 743225); note: nearly all actives have a fitted effect of over 50% in size; note: potency is the fitted concentration of half-maximal effect
# Summary of the method: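 VDR-bla HEK 293T cells, 4 h pre-incubation at 37C, then compound plus 1-alpha,25-dihydroxyvitamin D3 (3 nM final) for 16 h. After the beta-lactamase FRET read, CellTiter-Glo was added to the same wells; luminescence after 30 min at room temperature.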
# [3] = qHTS assay to identify small molecule agonists of the NFkB signaling pathway - cell viability counter screen (AID 1159515; calls by dose curve; note: nearly all actives have a fitted effect of over 55% in size; note: potency is the fitted concentration of half-maximal effect)
# Summary of the method: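 Using the same wells as the NFkB reporter read, ME-180 NFkB-bla cells given compounds for 5 hr were assessed for viability via CellTiter-Glo, with luminescence taken after a 30 min room-temperature incubation.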
# [4] = qHTS assay to identify small molecule agonists of the endoplasmic reticulum stress response signaling pathway (AID 1159516; active = well fitted activation curve with a large enough effect in the signal ratio in the repeat runs, not every such curve was filed as active; the % refers to the signal ratio; note: potency is the fitted concentration of half-maximal effect)
# Summary of the method: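 An ESRE-bla HeLa cell assay: compounds were pin-transferred from DMSO onto overnight-plated cells and left 5 hr at 37 C. Substrate was then loaded for 2 hr at room temperature before reading fluorescence at 460 nm and 530 nm.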
# [5] = qHTS assay to identify small molecule antagonists of the retinoid-related orphan receptor gamma (ROR-gamma) signaling pathway - cell viability counter screen (AID 1159520); note: nearly all actives have a fitted effect of over 50% in size; note: potency is the fitted concentration of half-maximal effect
# Summary of the method: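 Tet-on ROR gamma CHO cells were given compounds for 2 hr, then doxycycline hyclate at 1 uM final, and incubated 16 hr at 37 C. Viability was measured as ATP content by CellTiter-Glo luminescence.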
# [6] = qHTS assay to identify small molecule agonists of the AP-1 signaling pathway - cell viability counter screen (AID 1159525; calls by dose curve; note: nearly all actives have a fitted effect of over 55% in size)
# Summary of the method: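 AP-1-bla ME-180 cells in Opti-MEM with 0.5% dialyzed FBS, compound exposure 5 h at 37 C in 15-point titration. Viability read in the same wells as ATP content by CellTiter-Glo luminescence, normalised to tetra-n-octylammonium bromide and DMSO controls.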
# [7] = qHTS assay to identify small molecule agonists of the AP-1 signaling pathway (AID 1159526; calls by dose curve; note: potency is the fitted concentration of half-maximal effect)
# [8] = target: Retinoic acid receptor RXR-alpha (Homo sapiens) (UniProt P19793); experiment: qHTS assay to identify small molecule agonists of the RXR signaling pathway (AID 1159527; calls by dose curve; note: nearly all actives have a fitted effect of over 35% in size)
# Summary of the method: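 GeneBLAzer RXR-alpha-UAS-bla HEK 293T cells in medium with 2% charcoal-stripped FBS, pre-incubated 5 hr at 37 C, then exposed to compounds 16 hr. Beta-lactamase reporter read by FRET substrate, 2 hr room temperature, 460/530 nm emission.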
# [9] = qHTS assay to identify small molecule antagonists of the retinoid acid receptor (RAR) signaling pathway - cell viability counter screen (AID 1159551); note: nearly all actives have a fitted effect of over 35% in size
# Summary of the method: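 Retinol-stimulated (1 uM final) C3RL4 cells, compound 6 h, 37 C; readout CellTiter-Glo luminescence (ATP) after 30 min RT incubation.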
# [10] = qHTS assay to identify small molecule antagonists of the retinoic acid receptor (RAR) signaling pathway (AID 1159552; note: nearly all actives have a fitted effect of over 50% in size)
# Summary of the method: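 RARE-luc C3RL4 cells; cpds + 1 uM (final) retinol, 6 hr, 37 C/5% CO2; luciferase reagent, 30 min RT, luminescence readout. Inhibitors of retinol-driven signal scored.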
# [11] = qHTS assay to identify small molecule agonists of the retinoic acid receptor (RAR) signaling pathway (AID 1159553); settings: C3RL4 RARE luciferase reporter, agonist, 6 h; activation: at 73.3 µM (top of the series) unless noted; note: potency is the fitted concentration of half-maximal effect
# Summary of the method: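 Reporter readout comes from luciferase under RARE control in C3RL4 cells; compound exposure lasts 6 hr at 37 C in 5% CO2, and luminescence is recorded following a 30 min room-temperature incubation with reagent.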
# [12] = qHTS assay to identify small molecule agonists of the RXR signaling pathway - cell viability counter screen (AID 1159529); note: nearly all actives have a fitted effect of over 50% in size; note: potency is the fitted concentration of half-maximal effect
# Summary of the method: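 RXR-alpha-UAS-bla HEK 293T cells in medium with 2% charcoal-stripped FBS were preincubated 5 hr, then exposed to compounds for 16 hr at 37 C. Viability was read as CellTiter-Glo luminescence after 30 min at room temperature.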
# [13] = target: Nuclear receptor ROR-gamma (Homo sapiens) (UniProt P51449); experiment: qHTS assay to identify small molecule antagonists of the retinoid-related orphan receptor gamma (ROR-gamma) signaling pathway (AID 1159521; note: nearly all actives have a fitted effect of over 50% in size; note: potency is the fitted concentration of half-maximal effect)
# Summary of the method: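 Tet-on RORγ CHO cells carrying a ROR response element–luciferase reporter were pretreated with compounds for 2 h, then induced with 1 uM (final) doxycycline hyclate for 16 h at 37 C. Antagonism was read as decreased ONE-Glo luminescence.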
# [14] = qHTS assay to identify small molecule agonists of the endoplasmic reticulum stress response signaling pathway - cell viability counter screen (AID 1159517; calls by dose curve)
# Summary of the method: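 ESRE-bla HeLa cells, 1,500 per well, seeded overnight then treated with compounds for 5 hr at 37 C. After the beta-lactamase read, viability in the same wells is measured by CellTiter-Glo luminescence after 30 min at room temperature.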
# Chain of Retinoic acid receptor RXR-alpha (Homo sapiens) (P19793 whole entry, looked up): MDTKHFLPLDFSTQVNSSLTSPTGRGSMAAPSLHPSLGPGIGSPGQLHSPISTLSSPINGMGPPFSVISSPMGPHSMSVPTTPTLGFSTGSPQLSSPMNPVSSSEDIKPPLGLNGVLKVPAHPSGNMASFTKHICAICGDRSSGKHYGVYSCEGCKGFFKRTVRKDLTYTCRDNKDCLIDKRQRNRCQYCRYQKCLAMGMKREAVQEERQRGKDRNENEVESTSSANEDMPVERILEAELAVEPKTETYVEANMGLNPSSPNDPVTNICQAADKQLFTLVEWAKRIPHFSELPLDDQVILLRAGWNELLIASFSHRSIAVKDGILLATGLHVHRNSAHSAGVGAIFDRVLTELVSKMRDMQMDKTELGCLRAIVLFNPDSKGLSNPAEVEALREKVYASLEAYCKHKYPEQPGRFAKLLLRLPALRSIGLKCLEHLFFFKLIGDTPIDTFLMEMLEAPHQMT
smiles,measurement,setting,value
C=CCCC(=O)/C=C/C1C(C)=CCCC1(C)C (configuration not stated),Potency,[1],inactive
same,Potency,[2],inactive
same,Potency,[3],inactive
same,Potency,[4],inactive
same,Potency,[5],inactive
same,Potency,[6],inactive
same,Potency,[7],inactive
same,Potency,[8],inactive
same,Potency,[9],inactive
same,Potency,[10],inactive
same,Potency,[11],inactive
O=C(O)CN(CCN(CC(=O)O)CC(=O)O)CC(=O)O,"activity change, negative = cytotoxicity",[1],-2.08% [at 2.7 µM] (inactive)
same,"viability change, negative = cytotoxic",[2],4.84% [at 3.11 µM] (inactive)
same,"activity, negative = cytotoxic",[3],-2.83% [at 3.12 µM] (inactive)
same,activation,[4],-1.14% [at 3.11 µM] (inactive)
same,"activity, negative = cytotoxicity",[5],-1.43% [at 3.27 µM] (inactive)
same,"viability change, negative = cytotoxic",[6],-2.04% [at 2.72 µM] (inactive)
same,activation,[8],-6.85% [at 2.71 µM] (inactive)
same,"activity change, negative = cytotoxicity",[12],-6.94% [at 2.72 µM] (inactive)
same,"activity change, negative = cytotoxicity",[9],1.05% [at 3.27 µM] (inactive)
Oc1c(I)cc(Cl)c2cccnc12,Potency,[1],5.49 µM (active)
same,Potency,[2],inactive
same,Potency,[3],inactive
same,Potency,[4],inactive
same,Potency,[13],54.4 µM (active)
same,Potency,[12],1.09 µM (active)
same,Potency,[9],inactive
same,Potency,[10],inactive
same,Potency,[11],76.8 µM (active) and inactive
NC(=O)c1cccc([N+](=O)[O-])c1,Potency,[1],inactive
same,Potency,[2],inactive
same,Potency,[3],inactive
same,Potency,[4],inactive
same,Potency,[5],inactive
same,Potency,[6],inactive
same,Potency,[7],inactive
same,Potency,[8],inactive
same,Potency,[12],inactive
same,Potency,[9],inactive
same,Potency,[10],inactive
CCCC(=O)OCOC(=O)C1=C(C)NC(C)=C(C(=O)OC)C1c1cccc(Cl)c1Cl (configuration not stated),Potency,[1],inactive
same,Potency,[2],inactive
same,Potency,[3],inactive
same,Potency,[4],inactive
same,Potency,[5],inactive
same,Potency,[6],inactive
same,Potency,[7],inactive
same,Potency,[8],inactive
same,Potency,[12],inactive
same,Potency,[9],inactive
CN(C)C(=O)COC(=O)Cc1ccc(OC(=O)c2ccc(N=C(N)N)cc2)cc1,Potency,[1],inactive
same,Potency,[2],inactive
same,Potency,[3],inactive
same,Potency,[4],inactive
same,Potency,[5],inactive
same,Potency,[6],inactive
same,Potency,[7],inactive
same,Potency,[8],inactive
same,Potency,[12],inactive
same,Potency,[9],inactive
Clc1nnc(Cl)c2ccccc12,Potency,[1],inactive
same,Potency,[3],inactive
same,Potency,[4],inactive
same,Potency,[5],inactive
same,Potency,[6],inactive
same,Potency,[7],inactive
same,Potency,[9],inactive
same,Potency,[10],inactive
same,Potency,[11],inactive
Cc1c2ccccc2c(C)c2c1ccc1ccccc12,Potency,[1],43.2 µM (active) and 27.5 µM (active)
same,Potency,[2],43.2 µM (active) and 19.5 µM (active)
same,Potency,[3],12.2 µM (active)
same,Potency,[4],43.2 µM (active)
same,Potency,[5],60.5 µM (active) and 27.3 µM (active)
same,Potency,[6],inactive
same,Potency,[12],19.3 µM (active) and 19.5 µM (active)
same,Potency,[9],inactive
same,Potency,[10],inactive
same,Potency,[11],54.5 µM (active)
S=c1nccc[nH]1,Potency,[1],inactive
same,Potency,[2],inactive
same,Potency,[3],inactive
same,Potency,[4],inactive
same,Potency,[5],inactive
same,Potency,[6],inactive
same,Potency,[7],49.1 µM (active)
same,Potency,[8],inactive
same,Potency,[12],inactive
same,Potency,[9],inactive
Cc1cccc(C)c1NC(=O)c1ccc(N)cc1,Potency,[2],inactive
same,Potency,[3],inactive
same,Potency,[4],inactive
same,Potency,[5],inactive
same,Potency,[6],inactive
same,Potency,[7],inactive
same,Potency,[8],inactive
same,Potency,[12],inactive
same,Potency,[9],inactive
C#C[C@]1(OC(C)=O)CC[C@H]2[C@@H]3CCC4=C[C@@H](OC(C)=O)CC[C@@H]4[C@H]3CC[C@@]21C,Potency,[1],inactive
same,Potency,[2],inactive
same,Potency,[3],inactive
same,Potency,[4],inactive
same,Potency,[5],inactive
same,Potency,[9],inactive
same,Potency,[11],inactive
CC1=CCC(=C(C)C)CC1,Potency,[1],inactive
same,Potency,[2],inactive
same,Potency,[3],inactive
same,Potency,[4],inactive
same,Potency,[5],inactive
same,Potency,[6],inactive
same,Potency,[7],inactive
same,Potency,[8],inactive
same,Potency,[12],inactive
same,Potency,[9],inactive
C[C@H]1NCc2cc(-c3ccc4c(=O)c(C(=O)O)cn(C5CC5)c4c3OC(F)F)ccc21,Potency,[1],inactive
same,Potency,[2],inactive
same,Potency,[3],inactive
same,Potency,[4],inactive
same,"activity, negative = cytotoxicity",[5],-17.1% [at 19 µM] (inactive)
same,"viability change, negative = cytotoxic",[6],1.98% [at 15.8 µM] (inactive)
same,activation,[7],-2.94% [at 15.8 µM] (inactive)
same,activation,[8],-4.06% [at 15.8 µM] (inactive)
same,"activity change, negative = cytotoxicity",[9],0.739% [at 19 µM] (inactive)
same,Potency,[11],inactive
CC1(C)[C@@H](O)CC[C@]2(C)[C@H]3C(=O)C=C4[C@@H]5C[C@@](C)(C(=O)O)CC[C@]5(C)CC[C@@]4(C)[C@]3(C)CC[C@@H]12,Potency,[2],inactive
same,Potency,[3],inactive
same,Potency,[4],inactive
same,Potency,[13],inactive
same,Potency,[8],inactive
same,Potency,[12],inactive
same,Potency,[9],inactive
CCCCCCOC(=O)C(C)CC (configuration not stated),Potency,[1],inactive
same,Potency,[2],inactive
same,Potency,[3],inactive
same,Potency,[4],inactive
same,Potency,[5],inactive
same,Potency,[6],inactive
same,Potency,[7],inactive
same,Potency,[8],inactive
same,Potency,[12],inactive
same,Potency,[9],inactive
same,Potency,[10],inactive
same,Potency,[11],inactive
CC/C=C\CCCCCO,Potency,[1],inactive
same,Potency,[2],inactive
same,Potency,[3],inactive
same,Potency,[4],inactive
same,Potency,[5],inactive
same,Potency,[6],inactive
same,Potency,[7],inactive
same,Potency,[12],inactive
same,Potency,[9],inactive
C#C[C@]1(OC(C)=O)CC[C@H]2[C@@H]3CCC4=C/C(=N/O)CC[C@@H]4[C@H]3CC[C@@]21CC,Potency,[1],inactive
same,Potency,[2],inactive
same,Potency,[3],inactive
same,Potency,[4],inactive
same,Potency,[5],inactive
same,Potency,[9],inactive
same,Potency,[11],inactive
O=C1CCCCCCCCCCCCCCCO1,Potency,[1],inactive
same,Potency,[2],inactive
same,Potency,[3],inactive
same,Potency,[14],inactive
same,Potency,[5],inactive
same,Potency,[13],inactive
same,Potency,[6],inactive
same,Potency,[7],inactive
same,Potency,[8],inactive
same,Potency,[12],inactive
same,Potency,[9],inactive
same,Potency,[10],inactive
Cl[Si](Cl)(c1ccccc1)c1ccccc1,Potency,[1],inactive
same,Potency,[3],inactive
same,Potency,[14],inactive
same,Potency,[5],inactive
same,Potency,[13],inactive
same,Potency,[6],inactive
same,Potency,[7],inactive
same,Potency,[8],inactive
same,Potency,[12],inactive
same,Potency,[9],inactive
CCOc1ccc2ccccc2c1C(=O)N[C@@H]1C(=O)N2[C@@H]1SC(C)(C)[C@@H]2C(=O)O,Potency,[1],inactive
same,Potency,[2],inactive
same,Potency,[3],inactive
same,Potency,[14],inactive
same,Potency,[5],inactive
same,Potency,[13],inactive
same,Potency,[6],inactive
same,Potency,[7],inactive
same,Potency,[8],inactive
same,Potency,[12],inactive
same,Potency,[9],inactive
same,Potency,[11],inactive
COCCOc1cc2cc(C(=O)NC3CCN(C(C)C)CC3)n(CC(=O)Nc3ccc(Cl)cn3)c2cn1,Potency,[1],inactive
same,Potency,[2],inactive
same,Potency,[3],inactive
same,Potency,[14],inactive
same,Potency,[5],inactive
same,Potency,[13],inactive
same,Potency,[6],inactive
same,Potency,[7],inactive
same,Potency,[8],inactive
same,Potency,[12],inactive
same,Potency,[9],inactive
same,Potency,[11],inactive
CCCCCCCCCCC[C@@H](C[C@@H]1OC(=O)[C@H]1CCCCCC)OC(=O)[C@H](CC(C)C)NC=O,Potency,[3],inactive
same,Potency,[14],inactive
same,Potency,[5],11.9 µM (active)
same,Potency,[13],16.8 µM (active)
same,Potency,[6],inactive
same,Potency,[7],inactive
same,Potency,[8],inactive
same,Potency,[12],inactive
same,Potency,[9],inactive
same,Potency,[10],inactive
same,Potency,[11],inactive
